PubChem BioAssay (NCI)
Compounds without any hit were thinned out: in the full panel of roughly 83,000, 20% have a hit.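 A percent growth of 40 corresponds to 60% growth inhibition; 0 means no net growth; -100 means all cells died. Active threshold: below 10.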 Active and inactive are the calls of the source.

Columns and labels:
Assay in all cases: NCI-60 one-dose screen, 48 h (100 = growth as untreated, 0 = no growth, -100 = all killed)
Settings in all cases: 10 µM unless noted
[1] = tested on: NCI-H23 lung
[2] = tested on: NCI-H226 lung
[3] = tested on: NCI-H322M lung
[4] = tested on: HOP-62 NSCLC
[5] = tested on: NCI-H460 lung
[6] = tested on: HOP-92 NSCLC
[7] = tested on: NCI-H522 lung
[8] = tested on: A549/ATCC NSCLC
[9] = tested on: 786-0 renal
[10] = tested on: COLO 205 colon

Measured: growth

Cc1cc(O)c(C2=NN(c3ccc(S(N)(=O)=O)cc3)C(c3ccccc3Cl)C2)cc1Cl (stereo not given)
active: [1] 2.15% | [4] -6.9% | [5] -36.2% | [7] -56.1% | [9] -66.3% | [10] -92.1%
inactive: [2] 38.7% | [3] 48.3% | [6] 38.5% | [8] 13%

CC/C=C\CCC/C=C1/C(=O)C=C[C@@H]1C/C=C\CCCC(=O)O
inactive: [1] 80.4% | [2] 90.3% | [3] 107% | [4] 100% | [5] 83.7% | [6] 75.3% | [7] 29.9% | [8] 79.9% | [9] 85.2% | [10] 85.8%

O=C(CC(SCc1ccccc1)c1ccccc1)c1ccccc1 (stereo not given)
inactive: [1] 84.6% | [2] 87.6% | [3] 97.1% | [4] 91.7% | [5] 103% | [6] 80.1% | [7] 111% | [8] 101% | [9] 84% | [10] 94.3%

O=C(c1ccccc1)c1c(/C=C/c2ccccc2)nc2ccccc2c1/C=C/c1ccc(Br)cc1
inactive: [1] 94.5% | [2] 95.1% | [3] 96.7% | [4] 101% | [5] 106% | [6] 98.3% | [7] 88.2% | [8] 98.1% | [9] 99.7% | [10] 114%

S=C(c1ccc2c(c1)OCO2)N1CCN(c2ccccc2Cl)CC1
inactive: [1] 101% | [2] 87.9% | [3] 103% | [4] 102% | [5] 102% | [6] 67.3% | [7] 74.8% | [8] 98.2% | [9] 92.4% | [10] 97.1%

COC(=O)c1ccc(CSc2nnc(-c3c(C)nc4ccc(C)cn34)o2)cc1
inactive: [1] 85.9% | [2] 95.2% | [3] 98.2% | [4] 89.6% | [5] 109% | [6] 92% | [7] 83.5% | [8] 103% | [9] 91.8% | [10] 117%

CNc1ccc(NC)c2c1C(=O)c1ccccc1C2=O
inactive: [1] 70.1% | [2] 79.1% | [3] 84% | [4] 87% | [5] 91% | [6] 78.3% | [7] 97.1% | [8] 100% | [9] 92.1% | [10] 108%

Cc1c(C(=O)OC(=NC2CCCCC2)NC2CCCCC2)sc2c1c(=O)nc1c(C#N)n[nH]n12
active: [6] -16.8%
inactive: [1] 97.3% | [2] 131% | [3] 115% | [4] 89.5% | [5] 112% | [7] 89.2% | [8] 108% | [9] 92% | [10] 120%

CC(C)Sc1nc(NNC(N)=S)c(C#N)c(-c2ccc(F)cc2)n1
inactive: [1] 102% | [2] 94.7% | [3] 99.1% | [4] 101% | [5] 102% | [6] 70.2% | [7] 85.2% | [8] 92.5% | [9] 90.5% | [10] 106%

C=CC(=O)Nc1cccc(Oc2nccc(Nc3nnc(C4CC4)s3)n2)c1
inactive: [1] 97.1% | [2] 101% | [3] 105% | [4] 110% | [5] 95.6% | [6] 66.1% | [7] 86.8% | [8] 103% | [9] 86.6% | [10] 107%

N#C/C(=C/C=C/c1cccc(Cl)c1)S(=O)c1ccccc1 (stereo not given)
active: [1] -43.6% | [2] -33% | [3] -44.9% | [4] -17.4% | [5] -22.1% | [6] -60.9% | [7] -89.2% | [8] 1.83% | [9] -88.7% | [10] -63.1%

Cc1ccc(N2CCN(C(=S)c3cccs3)CC2)cc1
inactive: [1] 104% | [2] 94.9% | [3] 107% | [4] 105% | [5] 109% | [6] 74.8% | [7] 82.6% | [8] 92.5% | [9] 90.3% | [10] 112%

Cc1cc(Cl)nc(NCc2cc(Nc3ccnc4cc(Cl)ccc34)ccc2F)n1
inactive: [1] 41.5% | [2] 64.2% | [3] 79.6% | [4] 76.7% | [5] 34.8% | [6] 40.4% | [7] 45.1% | [8] 58.5% | [9] 76% | [10] 75.8%

Cc1cc[c-]cc1.Fc1c[c-]c(-c2ccccn2)c(F)c1.[Pt+2].c1ccc(P(C[PH+](c2ccccc2)c2ccccc2)c2ccccc2)cc1
inactive: [3] 19.2% | [9] 23.1%
active: [1] 7.43% | [2] -2.11% | [4] 2.59% | [5] 3.67% | [6] -16.3% | [7] 8.51% | [8] 8.52% | [10] -41.2%

Cc1cc(Cl)ccc1Nc1nc(C(F)(F)F)ccc1C(=O)N/N=C/c1ccc(N(C)C)cc1
inactive: [1] 30.5% | [2] 51.1% | [3] 25.7% | [4] 24% | [5] 20.3% | [6] 18.7% | [8] 18.2% | [9] 16.8% | [10] 14.9%
active: [7] 7.24%

O=[N+]([O-])c1ccc(-c2cc(-c3ccc(Nc4nc(Nc5ccc(Cl)cc5)nc(Nc5ccc(Cl)cc5)n4)cc3)no2)cc1
inactive: [1] 84.1% | [2] 109% | [3] 88.4% | [4] 87.4% | [5] 95.9% | [6] 66.1% | [7] 80.9% | [8] 88.6% | [9] 89.7% | [10] 95.4%

Cc1ccc(S(=O)(=O)Oc2cc(OS(=O)(=O)c3ccc(C)cc3)cc(OS(=O)(=O)c3ccc(C)cc3)c2)cc1
inactive: [1] 98.9% | [2] 101% | [3] 140% | [4] 101% | [5] 100% | [6] 72.1% | [7] 80.8% | [8] 97.5% | [9] 101% | [10] 114%

O=C(N=c1oc2ccccc2cc1-c1cc2ccccc2[nH]1)c1ccc(Cl)cc1
inactive: [1] 29.4% | [2] 84.6% | [3] 53.5% | [4] 63.1% | [5] 77.2% | [6] 24% | [7] 14.2% | [8] 51.3% | [9] 70.7% | [10] 69.7%

N=C1CCC(=N)c2c1c(O)c1ccccc1c2O
inactive: [1] 82.3% | [2] 87.3% | [3] 93.1% | [4] 103% | [5] 173% | [6] 88.7% | [7] 91.6% | [8] 95.2% | [9] 113% | [10] 114%

CCOC(CN=Cc1cc(C)c2[nH]c3ccccc3c2c1C)OCC
active: [2] 6.9%
inactive: [1] 97.7% | [3] 113% | [4] 102% | [5] 83.1% | [6] 115% | [7] 113% | [8] 102% | [9] 93.2% | [10] 107%

CC1(C)CC[C@]2(C(=O)N3CCOCC3)CC[C@]3(C)C(=CC[C@@H]4[C@@]5(C)CC[C@H](OC(=O)c6cccnc6)C(C)(C)[C@@H]5CC[C@]43C)[C@@H]2C1
inactive: [1] 68.9% | [2] 50.1% | [3] 88.2% | [4] 78.7% | [5] 18.3% | [6] 66.4% | [7] 73.3% | [8] 47.3% | [9] 62.4% | [10] 58.4%

COc1cc(N=Nc2ccc(N)cc2)c(OC)cc1N=Nc1ccccc1.[Cl][Zn][Cl]
inactive: [1] 89% | [2] 104% | [3] 78.2% | [4] 86.5% | [5] 109% | [6] 71.5% | [7] 108% | [8] 110% | [9] 110% | [10] 102%

COCN1CCC2N(COC)CCC3N(COC)CCC1N23 (stereo not given)
inactive: [1] 105% | [2] 111% | [3] 124% | [4] 107% | [5] 109% | [6] 96.3% | [7] 107% | [8] 97.1% | [9] 109% | [10] 94.7%

O=C1C=C[C@]2(C[C@@H](c3cccc(C(F)(F)F)c3)O[C@@H](c3cccc(C(F)(F)F)c3)O2)O1
active: [2] -72.7% | [4] 4.06% | [5] 1.85% | [6] -5.73% | [7] -78.8% | [9] -88.8%
inactive: [1] 50.1% | [3] 74.3% | [8] 27.3% | [10] 12.1%

CC1O[C@@H](OC2[C@H](OC(=O)/C=C/c3ccc(O)c(O)c3)C(COC3O[C@H](C)C(O)C(O)[C@@H]3O)O[C@@H](OCCc3ccc(O)c(O)c3)[C@H]2O)[C@@H](O)C(O)[C@H]1O (stereo not given in full)
inactive: [1] 101% | [2] 112% | [3] 89.4% | [4] 103% | [5] 109% | [6] 102% | [7] 86.6% | [8] 89.8% | [9] 98.8% | [10] 104%

O=C(CCCCCCSc1nc(-c2ccccc2)cc(-c2ccc(Cl)cc2)n1)NO
active: [1] -17.7% | [2] 2.23% | [4] -9.16% | [5] 7.04% | [6] -7.58% | [7] -15.8% | [8] -23% | [9] 1.46%
inactive: [3] 21.3% | [10] 20.9%

N#Cc1c(-c2ccccn2)[nH]c(=S)[nH]c1=O
inactive: [1] 106% | [2] 103% | [3] 97% | [4] 99.9% | [5] 108% | [6] 93.6% | [7] 88.9% | [8] 98% | [9] 92.2% | [10] 110%
